Records with an inconclusive call do not appear. Calls of active or inactive are those of the source. Rule for the calls, unless noted: active = hit-call score of the fitted dose curve at least 0.9, where 1 is the maximum; inconclusive = response in the unintended direction; inactive = score below 0.9.
Tests used:
[1] = ATG_TCF_b_cat_CIS: Attagene CIS-FACTORIAL HepG2 Assay for human T-Cell-Factor with beta-catenin (TCF/b-cat) (AID 2282965; active = hit-call score of the fitted dose curve at least 0.9, where 1 is the maximum; inactive = score below 0.9); conditions: HepG2 TCF/beta-catenin cis-reporter transcription, actives raise or lower the signal
Outline: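 Cells of the HepG2 line carry transiently transfected reporter units whose promoters respond to endogenous factors. Twenty-four hours post-dosing, reporter mRNA induction is measured by fluorescent RT-PCR and capillary electrophoresis, with DMSO as baseline.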

[2] = ATG_TAL_CIS: Attagene CIS-FACTORIAL HepG2 Assay for human TAL Basal Promoter (AID 2282966; active = hit-call score of the fitted dose curve at least 0.9, where 1 is the maximum; inactive = score below 0.9;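 note: background control endpoint measuring basal TAL promoter reporter mRNA not a specific factor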); conditions: HepG2 Attagene cis-factorial TAL promoter reporter; actives raise or lower the signal
Outline: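 RT-PCR plus capillary electrophoresis quantifies reporter mRNA induction in transiently transfected HepG2 cells after 24 h chemical treatment. DMSO serves as negative control and baseline for bidirectional fitting.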

[3] = ATG_TGFb_CIS: Attagene CIS-FACTORIAL HepG2 Assay for human Transforming Growth Factor (TGF) (AID 2282967; active = hit-call score of the fitted dose curve at least 0.9, where 1 is the maximum; inactive = score below 0.9); conditions: HepG2 Attagene CIS TGFb reporter, mRNA transcription; actives raise or lower the signal
Outline: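 Transient MRTU transfection of HepG2 (FuGene 6). Dose 24 h. TriZol RNA, oligo(dT) RT, PCR, 6-FAM primer extension, HpaI cut, CE. Bidirectional fit, DMSO = baseline.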

[4] = ATG_VDRE_CIS: Attagene CIS-FACTORIAL HepG2 Assay for human Vitamin D Receptor Element (VDRE) (AID 2282968; active = hit-call score of the fitted dose curve at least 0.9, where 1 is the maximum; inactive = score below 0.9); conditions: HepG2 VDRE cis-reporter transcription, actives raise or lower the signal
Outline: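 Cell-based multiplexed reporter format in human liver HepG2 cells, 24 h post-dose. Fluorescence from capillary electrophoresis of reporter cDNA gives the signal, with DMSO as negative control and baseline.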

[5] = target: Nuclear receptor subfamily 1 group I member 3 (Homo sapiens) (UniProt Q14994); test: ATG_CAR_TRANS: Attagene TRANS-FACTORIAL HepG2 Assay for human Constitutive Androstane Receptor (CAR) (AID 2282969); conditions: HepG2 Attagene TRANS-FACTORIAL CAR reporter;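 note: activators raise reporter mRNA above DMSO so AC50 marks induction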
Outline: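 HepG2 cells transiently transfected with GAL4-UAS reporter units; TRANS format reads activity of exogenous chimeric NR-Gal4 protein. After 24 h dosing, reporter mRNA quantified by RT-PCR, 6-FAM labelling and capillary electrophoresis; gain of signal fitted against DMSO.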

[6] = target: Estrogen receptor (Homo sapiens) (UniProt P03372); test: ATG_ERa_TRANS: Attagene TRANS-FACTORIAL HepG2 Assay for human Estrogen Receptor alpha (ERa) (AID 2282970); conditions: HepG2 Attagene TRANS ERa GAL4 reporter, mRNA
Outline: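 Cells: HepG2, transiently transfected. Construct: GAL4-UAS reporter units regulated by exogenous NR-Gal4 chimeras. Time: 24 h. Detection: reporter mRNA by RT-PCR, capillary electrophoresis, fluorescence. Baseline: DMSO, upward fitting.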

[7] = target: X-box-binding protein 1 (Homo sapiens) (UniProt P17861); test: ATG_Xbp1_CIS: Attagene CIS-FACTORIAL HepG2 Assay for human X-box Binding Protein 1 (XBP1) (AID 2282972; active = hit-call score of the fitted dose curve at least 0.9, where 1 is the maximum; inactive = score below 0.9); conditions: HepG2 XBP1 cis-element reporter, Attagene multiplex; actives raise or lower the signal
Outline: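 Fluorescence-labelled cDNA fragments from reporter transcripts, separated by capillary electrophoresis, give the signal. Source: HepG2 cells transfected with promoter-driven reporter units, harvested 24 h post-dose. DMSO served as reference for bidirectional curve fitting.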

[8] = target: Bile acid receptor (Homo sapiens) (UniProt Q96RI1); test: ATG_FXR_TRANS: Attagene TRANS-FACTORIAL HepG2 Assay for Farnesoid X Receptor (FXR) (AID 2282979); conditions: HepG2 Attagene TRANS FXR-GAL4 reporter transcription;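 note: hits raise reporter mRNA above DMSO so AC50 marks FXR activation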
Outline: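 Reporter transcripts from transfected HepG2 cells were measured 24 h after dosing, using RT-PCR with capillary electrophoresis of 6-FAM-labelled fragments. The read-out reflects activity of exogenous FXR-Gal4 chimera on GAL4-UAS units, with induction relative to DMSO.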

[9] = target: Hepatocyte nuclear factor 4-alpha (Homo sapiens) (UniProt P41235); test: ATG_HNF4a_TRANS: Attagene TRANS-FACTORIAL HepG2 Assay for human Hepatocyte Nuclear Factor 4 alpha (HNF4a) (AID 2282982); conditions: HepG2 HNF4a transactivation reporter, mRNA readout
Outline: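 Gain-of-signal mRNA induction, relative to DMSO vehicle, was read after 24 h compound treatment of HepG2 cells bearing transfected GAL4-UAS reporters. Detection used RT-PCR, 6-FAM primer extension and capillary electrophoresis.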

[10] = ATG_M_06_TRANS: Attagene TRANS-FACTORIAL HepG2 Assay for M06 Transcription Factor (Internal Marker) (AID 2282983); conditions: HepG2 Attagene TRANS M06 internal marker reporter
Outline: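 Cells: HepG2, transient multi-reporter transfection. Exposure: 24 h. Detection: RT-PCR, 6-FAM labelling, HpaI digestion (2 h, 37 °C), capillary electrophoresis. Baseline: DMSO.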

[11] = ATG_M_32_TRANS: Attagene TRANS-FACTORIAL HepG2 Assay for M32 Transcription Factor (Internal Marker) (AID 2282984); conditions: HepG2 Attagene TRANS M32 internal marker reporter;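 note: transcript level of a background control reporter unit measured by RT-PCR and capillary electrophoresis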
Outline: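 Capillary electrophoresis of 6-FAM-labelled reporter fragments gives the signal; data fitted for gain over DMSO negative control. Source: HepG2 cells bearing transient multiple reporter transcription units, 24 h exposure.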

[12] = target: Nuclear receptor subfamily 4 group A member 2 (Homo sapiens) (UniProt P43354); test: ATG_NURR1_TRANS: Attagene TRANS-FACTORIAL HepG2 Assay for human Nuclear Receptor Related Protein 1 (NURR1) (AID 2282985); conditions: HepG2 Attagene TRANS reporter, mRNA readout
Outline: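 HepG2 / transient MRTU transfection / 24 h compound exposure / RT-PCR + CE fluorescence of reporter mRNA / gain-of-signal vs DMSO.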

[13] = target: Transcriptional activator Myb (Homo sapiens) (UniProt P10242); test: ATG_Myb_CIS: Attagene CIS-FACTORIAL HepG2 Assay for human Myeloblastosis (Myb) Proto-Oncogene Transcription Factor (AID 2282986; active = hit-call score of the fitted dose curve at least 0.9, where 1 is the maximum; inactive = score below 0.9); conditions: HepG2 Attagene CIS-FACTORIAL Myb reporter transcription; actives raise or lower the signal
Outline: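 HepG2 cells were transiently transfected with cis-regulated multiple reporter transcription units reflecting endogenous Myb activity, then exposed to compound for 24 hours. Reporter mRNA was measured by RT-PCR with capillary electrophoresis; bidirectional fitting versus DMSO baseline.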

[14] = ATG_GAL4_TRANS: Attagene TRANS-FACTORIAL HepG2 Assay for GAL4 (Internal Marker) (AID 2282976); conditions: HepG2 Attagene TRANS GAL4 internal marker reporter
Outline: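 In transfected human HepG2 liver cells dosed 24 h, GAL4 reporter mRNA serves as a baseline marker. Detection by RT-PCR with fluorescent capillary electrophoresis, activity fitted upward relative to DMSO.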

[15] = target: Glucocorticoid receptor (Homo sapiens) (UniProt P04150); test: ATG_GR_TRANS: Attagene TRANS-FACTORIAL HepG2 Assay for human Glucocorticoid Receptor (GR) (AID 2282978); conditions: HepG2 Attagene TRANS GR reporter, mRNA transcription;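 note: activators score as hits since higher reporter transcript over DMSO is fitted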
Outline: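 HepG2 cells transiently transfected with multiplexed reporter units in which chimeric NR-GAL4 proteins drive GAL4-UAS reporters; 24 h compound exposure. Reporter mRNA measured by RT-PCR, 6-FAM labelling, HpaI digestion and capillary electrophoresis; gain-of-signal fitted versus DMSO.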

[16] = target: Oxysterols receptor LXR-alpha (Homo sapiens) (UniProt Q13133); test: ATG_LXRa_TRANS: Attagene TRANS-FACTORIAL HepG2 Assay for human Liver X Receptor alpha (LXRa) (AID 2282980); conditions: HepG2 Attagene TRANS reporter, LXRa transactivation
Outline: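 Chemical-induced reporter mRNA measured by RT-PCR with fluorescent labelling and capillary electrophoresis after 24 h dosing of transiently transfected HepG2 cells expressing exogenous NR-Gal4 chimeras; increases scored against DMSO baseline.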

[17] = target: Oxysterols receptor LXR-beta (Homo sapiens) (UniProt P55055); test: ATG_LXRb_TRANS: Attagene TRANS-FACTORIAL HepG2 Assay for human Liver X Receptor beta (LXRb) (AID 2282981); conditions: HepG2 Attagene TRANS GAL4-LXRb reporter, mRNA
Outline: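 Gain-of-signal mRNA reporter endpoint, DMSO as negative control. Transiently transfected HepG2 cells carrying the NR-Gal4 chimera and GAL4-UAS reporter units were treated 24 h; transcripts quantified by RT-PCR and capillary electrophoresis fluorescence.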

[18] = target: Steroid hormone receptor ERR1 (Homo sapiens) (UniProt P11474); test: ATG_ERRa_TRANS: Attagene TRANS-FACTORIAL HepG2 Assay for human Estrogen-Related Receptor alpha (ERRa) (AID 2282971); conditions: HepG2 Attagene TRANS reporter, ERRa transactivation
Outline: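 Reporter transcripts from ERRa-Gal4 chimera activity measured in transiently transfected human HepG2 cells 24 hours after dosing, using RT-PCR with 6-FAM primer extension, HpaI digestion and capillary electrophoresis; DMSO is baseline.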

[19] = ATG_M_19_TRANS: Attagene TRANS-FACTORIAL HepG2 Assay for M19 Transcription Factor (Internal Marker) (AID 2282974); conditions: HepG2 Attagene TRANS-FACTORIAL M19 internal marker reporter
Outline: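 HepG2 cells transiently transfected with multiple GAL4-UAS reporter transcription units were exposed to chemicals for 24 h. Reporter mRNA was read by RT-PCR, 6-FAM primer extension, HpaI digestion and capillary electrophoresis; gain of signal fitted relative to DMSO.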

[20] = target: Estrogen-related receptor gamma (Homo sapiens) (UniProt P62508); test: ATG_ERRg_TRANS: Attagene TRANS-FACTORIAL HepG2 Assay for human Estrogen-Related Receptor gamma (ERRg) (AID 2282977); conditions: HepG2 Attagene TRANS reporter, ERRg transactivation;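 note: hits increase reporter signal over DMSO so potencies reflect activators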
Outline: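 HepG2 cells transiently transfected with multiplexed GAL4-UAS reporter units and chimeric NR-Gal4 constructs were exposed to test chemicals for 24 h. Reporter mRNA was measured by RT-PCR, 6-FAM primer extension, HpaI digestion and capillary electrophoresis; gain-of-signal versus DMSO.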

Measured: AC50

Chain of Glucocorticoid receptor (Homo sapiens) (P04150 whole entry, looked up, the tested form may be a part): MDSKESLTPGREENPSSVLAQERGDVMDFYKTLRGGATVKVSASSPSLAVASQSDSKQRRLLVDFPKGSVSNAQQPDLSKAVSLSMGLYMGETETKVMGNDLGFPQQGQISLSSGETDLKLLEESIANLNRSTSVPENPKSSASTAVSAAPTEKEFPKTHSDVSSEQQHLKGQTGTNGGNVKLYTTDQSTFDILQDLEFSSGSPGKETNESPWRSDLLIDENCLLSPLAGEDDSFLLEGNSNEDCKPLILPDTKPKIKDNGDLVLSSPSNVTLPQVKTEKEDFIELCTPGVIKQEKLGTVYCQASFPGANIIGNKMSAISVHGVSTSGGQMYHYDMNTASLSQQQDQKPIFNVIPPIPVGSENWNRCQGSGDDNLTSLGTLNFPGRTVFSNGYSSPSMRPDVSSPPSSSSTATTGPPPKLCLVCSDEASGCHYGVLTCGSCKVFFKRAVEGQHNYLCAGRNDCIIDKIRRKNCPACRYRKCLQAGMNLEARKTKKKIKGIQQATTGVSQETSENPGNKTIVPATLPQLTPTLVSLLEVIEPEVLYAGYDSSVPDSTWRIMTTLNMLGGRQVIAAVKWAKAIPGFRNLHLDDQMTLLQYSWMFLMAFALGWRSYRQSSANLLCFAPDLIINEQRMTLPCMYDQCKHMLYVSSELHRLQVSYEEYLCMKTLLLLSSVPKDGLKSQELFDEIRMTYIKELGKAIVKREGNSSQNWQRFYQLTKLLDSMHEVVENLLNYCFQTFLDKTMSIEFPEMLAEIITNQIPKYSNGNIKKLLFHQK
Chain of Oxysterols receptor LXR-alpha (Homo sapiens) (Q13133 whole entry, looked up, the tested form may be a part): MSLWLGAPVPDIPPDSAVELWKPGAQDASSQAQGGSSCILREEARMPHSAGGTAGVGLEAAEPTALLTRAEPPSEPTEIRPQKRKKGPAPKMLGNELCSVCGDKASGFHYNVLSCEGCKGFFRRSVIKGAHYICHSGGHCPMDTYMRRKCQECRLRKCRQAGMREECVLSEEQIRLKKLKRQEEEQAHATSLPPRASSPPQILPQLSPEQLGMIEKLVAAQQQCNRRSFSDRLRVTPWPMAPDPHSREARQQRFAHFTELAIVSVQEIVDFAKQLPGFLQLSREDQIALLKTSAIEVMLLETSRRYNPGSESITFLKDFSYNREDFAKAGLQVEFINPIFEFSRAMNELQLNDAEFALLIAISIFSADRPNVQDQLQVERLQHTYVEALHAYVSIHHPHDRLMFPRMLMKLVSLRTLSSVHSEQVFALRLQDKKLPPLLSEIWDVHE
Chain of Transcriptional activator Myb (Homo sapiens) (P10242 whole entry, looked up): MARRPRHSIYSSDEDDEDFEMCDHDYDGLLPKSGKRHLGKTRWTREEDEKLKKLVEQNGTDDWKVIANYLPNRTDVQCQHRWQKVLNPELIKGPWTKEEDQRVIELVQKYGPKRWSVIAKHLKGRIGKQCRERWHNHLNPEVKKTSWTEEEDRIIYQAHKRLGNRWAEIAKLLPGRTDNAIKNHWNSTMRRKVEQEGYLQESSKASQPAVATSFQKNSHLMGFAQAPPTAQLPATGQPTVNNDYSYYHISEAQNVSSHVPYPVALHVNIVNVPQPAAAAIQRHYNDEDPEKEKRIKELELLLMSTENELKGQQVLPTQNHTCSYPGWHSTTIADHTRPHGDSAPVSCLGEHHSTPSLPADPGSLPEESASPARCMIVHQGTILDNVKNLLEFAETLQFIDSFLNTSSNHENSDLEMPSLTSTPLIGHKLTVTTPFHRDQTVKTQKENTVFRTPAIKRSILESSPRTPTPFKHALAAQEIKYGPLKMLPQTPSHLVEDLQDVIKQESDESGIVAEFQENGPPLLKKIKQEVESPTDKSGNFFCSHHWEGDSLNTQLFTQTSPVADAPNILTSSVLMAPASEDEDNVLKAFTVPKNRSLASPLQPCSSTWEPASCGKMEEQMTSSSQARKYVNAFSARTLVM
Chain of Oxysterols receptor LXR-beta (Homo sapiens) (P55055 whole entry, looked up, the tested form may be a part): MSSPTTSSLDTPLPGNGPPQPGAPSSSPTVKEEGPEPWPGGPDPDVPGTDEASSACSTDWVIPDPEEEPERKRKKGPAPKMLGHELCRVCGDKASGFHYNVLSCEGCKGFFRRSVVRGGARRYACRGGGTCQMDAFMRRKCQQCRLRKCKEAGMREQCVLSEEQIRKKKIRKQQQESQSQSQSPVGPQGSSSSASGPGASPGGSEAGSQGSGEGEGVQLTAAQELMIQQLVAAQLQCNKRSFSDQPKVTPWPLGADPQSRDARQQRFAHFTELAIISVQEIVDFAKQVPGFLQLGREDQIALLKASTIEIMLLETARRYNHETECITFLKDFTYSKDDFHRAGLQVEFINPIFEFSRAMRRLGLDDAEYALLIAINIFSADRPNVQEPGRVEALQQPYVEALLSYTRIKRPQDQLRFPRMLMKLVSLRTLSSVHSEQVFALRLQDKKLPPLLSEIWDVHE
Chain of Bile acid receptor (Homo sapiens) (Q96RI1 whole entry, looked up, the tested form may be a part): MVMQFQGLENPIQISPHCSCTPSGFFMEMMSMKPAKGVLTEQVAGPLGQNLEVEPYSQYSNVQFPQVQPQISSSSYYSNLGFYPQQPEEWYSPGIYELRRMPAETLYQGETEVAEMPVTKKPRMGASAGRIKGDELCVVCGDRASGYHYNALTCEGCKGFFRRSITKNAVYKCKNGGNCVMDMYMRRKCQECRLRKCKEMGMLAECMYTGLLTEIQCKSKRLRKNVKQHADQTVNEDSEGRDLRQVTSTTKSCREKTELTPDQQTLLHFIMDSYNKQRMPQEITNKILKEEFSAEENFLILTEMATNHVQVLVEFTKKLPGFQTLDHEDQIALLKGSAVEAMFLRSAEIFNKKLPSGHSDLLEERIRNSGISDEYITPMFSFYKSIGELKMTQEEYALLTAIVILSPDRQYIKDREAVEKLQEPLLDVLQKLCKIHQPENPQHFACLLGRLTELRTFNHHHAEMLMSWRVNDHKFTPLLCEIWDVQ
Chain of X-box-binding protein 1 (Homo sapiens) (P17861 whole entry, looked up, the tested form may be a part): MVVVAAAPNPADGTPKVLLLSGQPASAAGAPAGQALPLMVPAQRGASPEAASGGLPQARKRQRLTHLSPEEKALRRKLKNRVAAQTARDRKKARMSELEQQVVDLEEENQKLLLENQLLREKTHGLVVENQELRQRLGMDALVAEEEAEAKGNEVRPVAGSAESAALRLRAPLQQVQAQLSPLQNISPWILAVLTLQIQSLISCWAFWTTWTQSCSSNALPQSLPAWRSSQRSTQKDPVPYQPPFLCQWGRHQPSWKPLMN
Chain of Nuclear receptor subfamily 4 group A member 2 (Homo sapiens) (P43354 whole entry, looked up): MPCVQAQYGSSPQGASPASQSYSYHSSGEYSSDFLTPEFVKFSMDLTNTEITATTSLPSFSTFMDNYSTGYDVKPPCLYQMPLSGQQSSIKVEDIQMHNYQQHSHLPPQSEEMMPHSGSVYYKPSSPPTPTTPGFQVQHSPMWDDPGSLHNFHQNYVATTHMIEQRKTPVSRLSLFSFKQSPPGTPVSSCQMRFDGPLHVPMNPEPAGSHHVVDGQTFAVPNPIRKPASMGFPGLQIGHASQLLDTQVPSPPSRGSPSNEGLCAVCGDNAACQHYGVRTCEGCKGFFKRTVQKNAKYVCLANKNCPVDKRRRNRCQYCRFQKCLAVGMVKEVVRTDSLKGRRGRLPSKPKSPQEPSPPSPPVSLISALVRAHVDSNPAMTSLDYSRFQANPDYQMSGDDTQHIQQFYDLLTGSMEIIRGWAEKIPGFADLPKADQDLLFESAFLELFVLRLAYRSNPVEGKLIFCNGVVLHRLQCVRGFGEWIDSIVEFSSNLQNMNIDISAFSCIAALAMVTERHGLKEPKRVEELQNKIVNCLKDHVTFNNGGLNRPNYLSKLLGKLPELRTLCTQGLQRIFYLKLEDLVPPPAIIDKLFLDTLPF
Chain of Hepatocyte nuclear factor 4-alpha (Homo sapiens) (P41235 whole entry, looked up, the tested form may be a part): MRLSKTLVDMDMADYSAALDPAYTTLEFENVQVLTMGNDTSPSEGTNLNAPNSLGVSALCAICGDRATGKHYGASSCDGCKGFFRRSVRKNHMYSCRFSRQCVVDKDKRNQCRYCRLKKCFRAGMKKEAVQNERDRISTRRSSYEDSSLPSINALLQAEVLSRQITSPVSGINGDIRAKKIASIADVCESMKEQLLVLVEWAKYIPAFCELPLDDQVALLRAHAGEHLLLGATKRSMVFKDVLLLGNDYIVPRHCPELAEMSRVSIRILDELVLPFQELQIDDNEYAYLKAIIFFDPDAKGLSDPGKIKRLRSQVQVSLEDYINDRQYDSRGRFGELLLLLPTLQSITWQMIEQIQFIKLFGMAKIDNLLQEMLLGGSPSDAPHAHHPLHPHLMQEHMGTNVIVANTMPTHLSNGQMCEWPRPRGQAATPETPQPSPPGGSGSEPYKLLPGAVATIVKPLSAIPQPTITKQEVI
Chain of Estrogen receptor (Homo sapiens) (P03372 whole entry, looked up, the tested form may be a part): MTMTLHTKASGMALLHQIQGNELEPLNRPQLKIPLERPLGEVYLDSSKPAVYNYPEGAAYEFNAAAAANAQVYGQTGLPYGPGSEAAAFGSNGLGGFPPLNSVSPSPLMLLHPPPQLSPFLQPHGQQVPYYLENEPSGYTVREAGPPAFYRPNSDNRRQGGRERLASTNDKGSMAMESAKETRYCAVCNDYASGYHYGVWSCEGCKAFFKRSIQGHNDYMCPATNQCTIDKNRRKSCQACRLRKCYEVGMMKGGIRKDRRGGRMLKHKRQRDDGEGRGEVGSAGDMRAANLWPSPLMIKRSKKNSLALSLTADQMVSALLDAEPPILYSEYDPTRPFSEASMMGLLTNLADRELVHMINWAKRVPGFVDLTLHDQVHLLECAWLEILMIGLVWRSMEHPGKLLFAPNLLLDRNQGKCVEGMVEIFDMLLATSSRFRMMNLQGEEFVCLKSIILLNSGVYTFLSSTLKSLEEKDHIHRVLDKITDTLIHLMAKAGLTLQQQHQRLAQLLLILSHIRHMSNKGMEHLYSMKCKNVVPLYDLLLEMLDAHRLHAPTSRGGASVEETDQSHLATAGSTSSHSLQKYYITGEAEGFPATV

CCn1c2ccccc2c2ccccc21
active: [3] 27.5 nM
inactive: [1] | [2] | [4] | [5] | [6] | [7] | [8] | [9] | [10] | [11] | [12] | [13]

O=S(=O)(O)c1ccc(Cl)cc1
inactive: [1] | [2] | [3] | [4] | [5] | [6] | [7] | [14] | [15] | [16] | [17] | [9] | [10] | [11] | [12] | [13]

O=C=NCc1cccc(CN=C=O)c1
inactive: [1] | [2] | [3] | [4] | [5] | [7] | [14] | [16] | [17] | [9] | [12] | [13]

CC1CCCCC1
inactive: [1] | [2] | [3] | [4] | [5] | [7] | [14] | [8] | [16] | [17] | [11] | [13]

O=C(Cl)C(F)(F)C(F)(F)C(F)(F)C(F)(F)C(F)(F)C(F)(F)F
inactive: [1] | [2] | [3] | [4] | [6] | [18] | [7] | [14] | [15] | [8] | [16] | [17] | [9] | [11] | [12] | [13]

CNS(=O)(=O)C(F)(F)C(F)(F)C(F)(F)C(F)(F)C(F)(F)C(F)(F)C(F)(F)C(F)(F)F
inactive: [1] | [2] | [3] | [4] | [18] | [7] | [19] | [20] | [8] | [16] | [17] | [9] | [11] | [12] | [13]
active: [6] 9.26 µM

CCCCCCCCn1sc(Cl)c(Cl)c1=O
active: [13] 20.4 µM
inactive: [1] | [2] | [3] | [4] | [5] | [6] | [7] | [14] | [15] | [17] | [10] | [11] | [12]

COCCOCCC[Si](C)(O[Si](C)(C)C)O[Si](C)(C)C
inactive: [2] | [3] | [19] | [8] | [16] | [17] | [9] | [11] | [12]
active: [1] 33.4 µM | [4] 2.56 µM | [7] 2.99 µM | [13] 19 µM

Cc1ccc(S(=O)(=O)C(I)I)cc1
active: [1] 8.97 µM | [4] 9.01 µM | [7] 7.84 µM | [13] 17.4 µM
inactive: [2] | [3] | [6] | [9] | [11] | [12]

— PubChem BioAssay (EPA / NIEHS)
